Screening data as filed in PubChem BioAssay.
Most compounds without a hit are left out; they make up all but 4.2% or so of the library.
D1 agonist: Allosteric Agonists of the Human D1 Dopamine Receptor: qHTS; D(1A) dopamine receptor (Homo sapiens), P21728; HEK293 T-REx D1 cells, calcium flux, agonist mode; activation, % at 2 µM; hit rate 1% among 360,000; AID 504660, 2011; in the data active means activation above about 30%
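Agonism was scored from calcium flux recorded over 180 s (1 read/s) after pintool compound addition, following a 10-cycle baseline. Cells were inducible force-coupled HEK293 TREx D1, plated overnight at 30 C and loaded with no-wash calcium dye.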
D1 PAM: Potentiators of Human D1 Dopamine Receptor: qHTS | D(1A) dopamine receptor (Homo sapiens), P21728 | HEK293 TREx D1 cells, calcium flux, dopamine EC20 potentiation | potentiation, % at 10 µM | hit rate 0.036% among 360,000; in the data active means potentiation above about 30%
TRPV1 ag: HTS Assay for Compounds that Act as Agonists of the Vanilloid Receptor 1 | Transient receptor potential cation channel subfamily V member 1 (Homo sapiens), Q8NER1 | TRPV1-expressing cells, Fluo-8 calcium influx, agonist mode | activation, % at 8.33 µM | hit rate 0.19% among 320,000 | AID 540275, 2011; in the data active means activation above about 80%; inconclusive means between about 30% and that limit
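Cells expressing TRPV1 were dye-loaded with Fluo-8 and read kinetically: 10 s baseline, 3 min after compound (agonist portion), then 2 min after EC20 capsaicin (allosteric enhancer portion). Calcium-bound dye fluorescence at 480/520 nm.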
TRPV1 potentiator: HTS Assay for Compounds that Act as Potentiators of the Vanilloid Receptor 1 | Transient receptor potential cation channel subfamily V member 1 (Homo sapiens), Q8NER1 | TRPV1-expressing cells, Fluo-8 calcium influx, capsaicin EC20 potentiation | hit rate 0.02% among 320,000 | AID 540277, 2011 | potentiation, % at 8.33 µM; in the data active means potentiation above about 80%; inconclusive means between about 30% and that limit
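Cells expressing TRPV1 were dye-loaded with Fluo-8 and read kinetically: 10 s baseline, 3 min after compound (agonist portion), then 2 min after EC20 capsaicin (allosteric enhancer portion). Calcium-bound dye fluorescence at 480/520 nm.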
D1 antagonist: Antagonist of Human D 1 Dopamine Receptor: qHTS | activity change, negative = inhibition, % at 10 µM | hit rate 3.2% among 360,000 | HEK293 TREx D1 cells, calcium flux, dopamine EC80; hits give low values | AID 504652, 2011; in the data active means activity change below about -30%
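Using tetracycline-induced force-coupled D1 Hek293 cells and a calcium dye, signals were followed for 180 s after compound, then for 180 s after EC80 dopamine, to detect inhibitors.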
Each line names hits and unclear results; the compound was inactive in the other large screens; ! = not confirmed by another sample.

COc1cc(NC(=O)CC2C(=O)N(c3cccc(C)c3)C(=O)N2Cc2cccs2)cc(OC)c1 (stereo not given)	none (no result: TRPV1 ag, TRPV1 potentiator)
COc1ccc(-c2cc(C)no2)cc1S(=O)(=O)NCc1cccs1	none (no result: TRPV1 ag, TRPV1 potentiator)
Nc1c(Cl)cc(C2=NCCn3nc4cc(C(F)(F)F)ccc4c32)cc1Cl	none
Cc1ccc(C(=O)NCCc2ccncc2)cc1	D1 antagonist -36
Cc1ccc(OCCCCn2cnc3ccccc32)cc1	TRPV1 potentiator inconclusive, D1 antagonist -37
Cc1ccc(C(=O)NCCc2csc(C)n2)cc1	none
CCCCOc1ccc(Br)cc1CSC(=N)N	D1 agonist 61.8
Cc1ccc(S(=O)(=O)Nc2ccccc2C(=O)Nc2nc(-c3ccc(F)cc3)cs2)cc1	D1 antagonist -65
Cc1n[nH]c(C)c1CCCCOc1ccccc1[N+](=O)[O-]	D1 antagonist -32.7
Cn1nc(C(F)(F)F)c(-c2ccc(Br)cc2)c1NC(=O)c1ccco1	none
CCC(CC)C(=O)Nc1cccc(-c2nc3cccnc3s2)c1C	none (no result: TRPV1 ag, TRPV1 potentiator)
COc1ccc(/C=C/C(=O)Nc2nc3n(n2)C(c2ccccc2)C=C(c2ccc(Cl)cc2)N3)cc1 (stereo not given)	none (no result: TRPV1 ag, TRPV1 potentiator)
O=C(NC1CCCC1)C(=O)N(Cc1cccnc1)C(C(=O)NCc1ccco1)c1ccccc1F (stereo not given)	none
CN(C)c1ccc(P(=O)(OC2CCCCC2)C(Nc2ccccc2)c2cccnc2)cc1 (stereo not given)	none
Cc1ccc(OCC(=O)Nc2ccc(S(=O)(=O)Nc3ncccn3)cc2)c(C(C)(C)C)c1	D1 antagonist -31.1 (no result: TRPV1 ag, TRPV1 potentiator)
O=C(CCC1N=C2c3ccccc3N=C(SCc3ccc(F)cc3)N2C1=O)N1CCN(c2ccccc2)CC1 (stereo not given)	none (no result: TRPV1 ag, TRPV1 potentiator)
CCc1ccccc1NC(=O)C1CCCN(c2nn3c(=O)cc(C)nc3s2)C1 (stereo not given)	none
Cc1cccc(N2CC(c3nc4ccc(C)cc4[nH]3)CC2=O)c1 (stereo not given)	none (no result: TRPV1 ag, TRPV1 potentiator)
O=C(CCC(=O)c1ccc(F)cc1)Nc1cc(Cl)cc(Cl)c1	D1 antagonist -41
CCOC(=O)C1CCCN(C(=O)c2ccc3c(c2)N(Cc2ccccc2F)C(=O)c2ccccc2S3=O)C1 (stereo not given)	D1 antagonist -36 (no result: TRPV1 ag, TRPV1 potentiator)
O=C(CCN1CCCCCC1)c1ccccc1	none
Cc1cc2[nH]c3c(=O)n(Cc4ccccc4F)ncc3c2s1	D1 antagonist -72! (no result: TRPV1 ag, TRPV1 potentiator)
O=C(CN1CCN(c2ccccc2O)CC1)Nc1ccccc1C(=O)NCCc1ccccc1	D1 antagonist -41
COc1ccc(NC(=O)Cn2cc(C(=O)c3ccco3)c3ccccc32)cc1	D1 antagonist -87
CCCn1ccc2c(OCC(=O)Nc3ccccc3C(=O)OCC)cccc2c1=O	none (no result: TRPV1 ag, TRPV1 potentiator, D1 antagonist)
CC(Oc1ccc(Br)cc1)C(=O)Nc1ccncc1 (stereo not given)	TRPV1 ag inconclusive
CC(=O)c1c(C(C)=O)c(C)n(NC(=O)c2ccccc2Cl)c1C	D1 antagonist -49.1 (no result: TRPV1 ag, TRPV1 potentiator)
O=C(NCCCCc1ccccc1)c1ccccc1F	TRPV1 ag inconclusive
Cc1ccc2[nH]cc(/C=C/c3cc[n+](C)cc3)c2c1	D1 agonist 30
O=C(Nc1ccc(OCc2ccccc2)cc1)c1ccccc1	none
COc1ccc(NC(=S)Nc2cc(C)[nH]n2)cc1Cl	none
CCn1c(/C=C/c2c[nH]c3ccccc23)nc2ccccc2c1=O	none
CCOc1ccc(C2c3[nH]c4ccccc4c3CCN2C(=O)CSc2ccccc2)cc1 (stereo not given)	none (no result: TRPV1 ag, TRPV1 potentiator)
CN(C)c1ccc(/C=c2\sc3n(c2=O)CCCN=3)cc1	D1 agonist 46
O=C(NCc1ccncc1)c1ccc(Oc2ccccc2)cc1	TRPV1 ag 91
Cc1ccccc1NC(=O)CSc1ccc(-c2ccco2)nn1	D1 antagonist -71
Cc1ccc(S(=O)(=O)c2cn(Cc3ccccc3)c3cc(N4CCCCC4)c(F)cc3c2=O)cc1	none (no result: TRPV1 ag, TRPV1 potentiator)
CCN(CC)S(=O)(=O)c1cccc(NC(=O)COC(=O)c2n[nH]c(=O)c3ccccc23)c1	D1 antagonist -32
CCOC(=O)Cc1csc(NC(=O)NC2(C(F)(F)F)Oc3ccc(Cl)cc3O2)n1 (stereo not given)	none
Cc1c(Cl)cccc1-n1ncc(C(=O)NCCN2CCN(C)CC2)c1C1CCN(C(=O)OC(C)(C)C)CC1	none (no result: TRPV1 ag, TRPV1 potentiator)
Cc1ccc(-c2cc(C(=O)N(Cc3ccccc3)Cc3ccco3)no2)cc1F	none (no result: TRPV1 ag, TRPV1 potentiator)
